For five molecules, composite z-score and z-score results are on record in PubChem BioAssay.

Structures are written as SMILES. Calls of active or inactive are those of the source.

Assay [1] concerns PRMT1 (protein arginine N-methyltransferase 1). The experiment in a line: small molecules binding arginine methyltransferase PRMT1 – biochemical, small-molecule microarray, 635 nm fluorescence, primary screen (AID 1088).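 Note: binding of Prmt1 protein to compounds spotted on small-molecule microarray slides.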 To be noted: higher = more signal.
Assay [2] is described as follows: growth effects on S. cerevisiae YJM789 – YJM789 clinical isolate, OD600, 24 h, basal, primary screen (AID 1089).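 Note: growth of clinical yeast isolate S. cerevisiae YJM 789 seeded 1000 cells per well; test concentration not given here.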 The following applies: higher = more signal, called active from +8 up or from −8 down.
Assay [3] in a line: S. pombe growth modifiers, basal conditions – strain 972, OD600, 24 h, no modulator, primary screen (AID 1090).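 Note: basal condition with compound alone and no growth modifier present; test concentration not given here.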 To be noted: S. pombe 972 growth, higher = more signal, called active from +8 up or from −8 down.
Assay [4] is described as follows: budding yeast growth modifiers under rapamycin – strain BY4716, OD600, 96 h, primary screen (AID 1091). Note: test concentration not given here. The following applies: S. cerevisiae BY4716 + rapamycin, higher = more signal, called active from +8 up or from −8 down.
For assay [5], the target named is Torsin-1A-interacting protein 2 (Homo sapiens) (UniProt Q8NFQ8). The experiment in a line: small molecules binding lysate-expressed LULL1 – cell lysate, human LULL1 lysate, 635/667 nm fluorescence, primary screen (AID 1092).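 Note: probe is lysate of COS7 cells overexpressing human LULL1; score merges per-feature 667 nm fluorescence with signal-to-noise.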 The following applies: small-molecule microarray, hLULL1 lysate binding, 635 nm fluorescence; higher = more signal.
Assay [6] can be described thus: optical density change of DRC41 E. coli – strain DRC41, OD650, 24 h, E. coli filamentation project, primary screen (AID 1093).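 Note: MC1000 strain lacking acrAB efflux and sulA so SOS filamentation is blocked; test concentration not given here.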 The following applies: E. coli DRC41 growth, higher = more signal, called active from +8 up or from −8 down.
A short description of assay [7]: probe aLefty2 binding to arrayed compounds – biochemical, biotinylated probe, 635/667 nm fluorescence, primary screen (AID 1094).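 Note: score merges spot fluorescence near 667 nm with spot signal-to-noise ratio.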 To be noted: small-molecule microarray, higher = more signal.
In assay [8] the test system is Noggin (protein binding on small-molecule microarray). Put plainly: small molecules binding Noggin protein – biochemical, 635/667 nm fluorescence, primary screen (AID 1095).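 Note: score merges 667 nm feature fluorescence with signal to noise over triplicate slides.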 The following applies: 635 nm fluorescence, higher = more signal.
Assay [9] deals with Neurogenic locus notch homolog protein 3 (Homo sapiens) (UniProt Q9UM47). Put plainly: small molecules binding NOTCH3 protein – biochemical, 635/667 nm fluorescence, primary screen (AID 1096). The following applies: small-molecule microarray, 635 nm fluorescence, higher = more signal.
Assay [10] is described as follows: probe aEGFR binding to arrayed compounds – biochemical, biotinylated probe, 635/667 nm fluorescence, primary screen (AID 1097).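 Note: probe is a biotinylated anti-EGFR antibody binding compounds printed on slides; score combines fluorescence near 667 nm and signal to noise of each spot.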 The following applies: small-molecule microarray, higher = more signal.
Assay [11] has as its system Plasmodium falciparum Sir2 (PF13_0152, Sir2A). Put plainly: Plasmodium falciparum Sir2A binding compounds – biochemical, small-molecule microarray, 635 nm fluorescence, primary screen (AID 1098).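 Note: score merges spot fluorescence intensity with its signal-to-noise ratio.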 To be noted: fluorescence 635 nm, higher = more signal.
Assay [12] is described as follows: probe aDKK1 binding to arrayed compounds – biochemical, biotinylated probe, 635/667 nm fluorescence, primary screen (AID 1099).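 Note: score merges 667nm spot fluorescence with signal to noise across triplicate slides; reference of the scale not given here.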 The following applies: small-molecule microarray, higher = more signal.
The nature of assay [13]: probe aCHRDL2 binding to arrayed compounds – biochemical, biotinylated probe, 635/667 nm fluorescence, primary screen (AID 1100). The following applies: small-molecule microarray, higher = more signal.
Assay [14] is described as follows: change in splice reporter luminescence, either direction, cell-based, HEK293, spliceosome inhibition project, primary screen (AID 1101).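 Note: HEK293 cells carrying a splicing-competent luciferase reporter gene; test concentration not given here.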 The following applies: HEK293 splicing luciferase reporter, 24 h, higher = more signal, called active from +8 up or from −8 down.
Assay [15] concerns the target Fibroblast growth factor 10 (Homo sapiens) (UniProt O15520). Put plainly: compounds binding fibroblast growth factor 10 – biochemical, small-molecule microarray, 635 nm fluorescence, primary screen (AID 1102). The following applies: FGF10 binding, fluorescence 635 nm, higher = more signal.
Assay [16] concerns glycogen synthase kinase-3 (GSK3A per assay name; protocol says GSK3B). The experiment in a line: compounds binding glycogen synthase kinase-3 – biochemical, small-molecule microarray, 635 nm fluorescence, GSK3A, primary screen (AID 1103). Note: the record names both GSK3A and GSK3B. To be noted: fluorescence 635 nm, higher = more signal.
In assay [17] the target is Epidermal growth factor receptor (Homo sapiens) (UniProt P00533). The experiment in a line: compounds binding epidermal growth factor receptor – biochemical, small-molecule microarray, 635 nm fluorescence, primary screen (AID 1104).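 Note: score merges 667 nm emission intensity with spot signal to noise over triplicate slides.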 The following applies: EGFR binding, higher = more signal.
In assay [18] the target is Follistatin-related protein 3 (Homo sapiens) (UniProt O95633). Put plainly: compounds binding follistatin-related protein 3 – biochemical, small-molecule microarray, 635 nm fluorescence, primary screen (AID 1105).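 Note: score merges emission near 667 nm and signal to noise per printed spot across three slides.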 The following applies: FSTL3 binding, higher = more signal.
Assay [19] has as its target Dickkopf-related protein 1 (Homo sapiens) (UniProt O94907). Put plainly: small molecules binding DKK1 protein – biochemical, small-molecule microarray, 635 nm fluorescence scan, primary screen (AID 1106).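 Note: score merges emission near 667 nm with signal to noise over three replicate slides.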 The following applies: higher = more signal.
Assay [20] deals with Inhibin beta A chain (activin A). Put plainly: small molecules binding activin A – biochemical, small-molecule microarray, 635 nm fluorescence scan, primary screen (AID 1107).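 Note: mouse activin A protein probed at 4.33 µg/mL on printed slides; score merges bound-protein fluorescence near 667 nm with spot signal-to-noise.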 The following applies: INHBA, higher = more signal.

Chain of Follistatin-related protein 3 (Homo sapiens) (O95633 whole entry, looked up): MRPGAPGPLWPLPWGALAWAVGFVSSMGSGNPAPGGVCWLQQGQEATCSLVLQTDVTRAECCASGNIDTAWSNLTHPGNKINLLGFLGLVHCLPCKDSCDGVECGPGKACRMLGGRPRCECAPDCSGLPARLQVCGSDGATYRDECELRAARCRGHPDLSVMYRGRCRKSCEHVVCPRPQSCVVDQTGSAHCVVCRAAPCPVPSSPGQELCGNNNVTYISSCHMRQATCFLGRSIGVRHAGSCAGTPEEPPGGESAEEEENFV
Chain of Torsin-1A-interacting protein 2 (Homo sapiens) (Q8NFQ8 whole entry, looked up): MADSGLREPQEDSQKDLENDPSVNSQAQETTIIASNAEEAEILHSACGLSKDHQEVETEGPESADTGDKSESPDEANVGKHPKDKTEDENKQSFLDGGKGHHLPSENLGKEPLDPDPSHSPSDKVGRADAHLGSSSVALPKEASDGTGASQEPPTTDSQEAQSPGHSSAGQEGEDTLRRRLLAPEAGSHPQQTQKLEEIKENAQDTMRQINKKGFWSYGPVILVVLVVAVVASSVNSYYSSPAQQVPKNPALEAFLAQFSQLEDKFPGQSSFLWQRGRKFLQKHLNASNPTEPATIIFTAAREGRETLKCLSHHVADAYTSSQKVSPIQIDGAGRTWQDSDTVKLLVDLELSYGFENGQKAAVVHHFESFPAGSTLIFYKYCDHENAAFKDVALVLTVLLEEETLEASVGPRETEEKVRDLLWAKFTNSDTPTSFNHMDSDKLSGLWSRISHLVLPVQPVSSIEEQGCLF
Chain of Neurogenic locus notch homolog protein 3 (Homo sapiens) (Q9UM47 whole entry, looked up): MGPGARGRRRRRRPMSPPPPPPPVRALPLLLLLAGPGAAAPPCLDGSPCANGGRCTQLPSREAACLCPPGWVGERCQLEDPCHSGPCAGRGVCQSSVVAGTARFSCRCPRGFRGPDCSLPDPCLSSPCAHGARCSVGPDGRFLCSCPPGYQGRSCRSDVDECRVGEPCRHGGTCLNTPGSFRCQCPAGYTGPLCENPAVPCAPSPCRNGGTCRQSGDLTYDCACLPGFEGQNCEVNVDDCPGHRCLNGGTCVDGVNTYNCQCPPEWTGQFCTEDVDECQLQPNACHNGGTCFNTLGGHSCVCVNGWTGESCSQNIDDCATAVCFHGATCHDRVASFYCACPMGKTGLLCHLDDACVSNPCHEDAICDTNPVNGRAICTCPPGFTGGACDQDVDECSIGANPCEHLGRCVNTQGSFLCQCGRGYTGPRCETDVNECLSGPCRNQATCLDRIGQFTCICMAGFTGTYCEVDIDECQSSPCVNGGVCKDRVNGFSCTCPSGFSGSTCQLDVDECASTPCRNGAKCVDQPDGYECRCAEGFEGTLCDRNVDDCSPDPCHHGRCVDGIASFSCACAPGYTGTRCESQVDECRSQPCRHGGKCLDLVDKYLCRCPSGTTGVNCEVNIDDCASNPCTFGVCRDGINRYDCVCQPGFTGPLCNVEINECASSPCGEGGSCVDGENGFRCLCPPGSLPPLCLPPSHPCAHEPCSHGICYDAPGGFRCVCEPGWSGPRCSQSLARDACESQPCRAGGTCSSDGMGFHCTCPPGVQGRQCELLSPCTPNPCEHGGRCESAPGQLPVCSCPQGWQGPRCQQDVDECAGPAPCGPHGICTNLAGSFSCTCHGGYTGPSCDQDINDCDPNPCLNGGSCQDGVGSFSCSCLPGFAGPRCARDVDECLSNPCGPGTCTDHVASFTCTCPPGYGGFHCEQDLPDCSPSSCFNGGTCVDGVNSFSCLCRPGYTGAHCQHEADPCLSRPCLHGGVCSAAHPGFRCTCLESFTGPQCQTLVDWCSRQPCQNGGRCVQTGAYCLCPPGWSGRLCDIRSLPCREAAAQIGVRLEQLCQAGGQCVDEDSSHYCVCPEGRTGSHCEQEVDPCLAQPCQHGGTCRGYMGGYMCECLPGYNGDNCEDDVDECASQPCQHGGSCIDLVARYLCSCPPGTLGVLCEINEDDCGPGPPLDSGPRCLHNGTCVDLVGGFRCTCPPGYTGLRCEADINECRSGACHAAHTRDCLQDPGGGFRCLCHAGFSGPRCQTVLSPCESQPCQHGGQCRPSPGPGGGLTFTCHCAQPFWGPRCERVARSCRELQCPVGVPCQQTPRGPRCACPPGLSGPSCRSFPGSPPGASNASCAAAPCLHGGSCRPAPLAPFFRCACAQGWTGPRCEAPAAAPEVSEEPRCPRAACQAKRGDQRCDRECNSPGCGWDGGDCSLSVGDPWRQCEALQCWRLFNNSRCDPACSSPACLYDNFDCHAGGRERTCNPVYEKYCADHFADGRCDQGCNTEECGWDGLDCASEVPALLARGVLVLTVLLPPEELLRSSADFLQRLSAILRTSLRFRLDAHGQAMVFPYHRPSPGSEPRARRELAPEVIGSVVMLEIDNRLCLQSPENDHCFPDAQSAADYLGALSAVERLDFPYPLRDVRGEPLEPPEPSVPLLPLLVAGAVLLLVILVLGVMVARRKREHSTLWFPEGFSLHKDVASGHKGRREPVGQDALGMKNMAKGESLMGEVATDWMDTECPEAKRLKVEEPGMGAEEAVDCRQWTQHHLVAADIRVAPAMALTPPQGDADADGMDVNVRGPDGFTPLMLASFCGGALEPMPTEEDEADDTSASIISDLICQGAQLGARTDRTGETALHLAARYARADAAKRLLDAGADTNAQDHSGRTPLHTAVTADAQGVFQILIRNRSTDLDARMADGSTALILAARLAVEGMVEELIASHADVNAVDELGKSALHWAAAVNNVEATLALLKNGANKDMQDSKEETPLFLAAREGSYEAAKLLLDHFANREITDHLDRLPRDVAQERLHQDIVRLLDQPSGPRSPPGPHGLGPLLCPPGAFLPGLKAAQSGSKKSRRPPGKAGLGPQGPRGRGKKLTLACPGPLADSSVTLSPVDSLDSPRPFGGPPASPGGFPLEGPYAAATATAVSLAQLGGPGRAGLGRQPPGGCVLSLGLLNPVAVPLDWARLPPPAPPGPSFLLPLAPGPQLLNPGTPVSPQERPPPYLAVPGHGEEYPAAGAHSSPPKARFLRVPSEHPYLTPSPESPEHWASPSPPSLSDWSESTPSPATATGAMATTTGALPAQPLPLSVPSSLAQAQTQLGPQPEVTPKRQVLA
Chain of Fibroblast growth factor 10 (Homo sapiens) (O15520 whole entry, looked up): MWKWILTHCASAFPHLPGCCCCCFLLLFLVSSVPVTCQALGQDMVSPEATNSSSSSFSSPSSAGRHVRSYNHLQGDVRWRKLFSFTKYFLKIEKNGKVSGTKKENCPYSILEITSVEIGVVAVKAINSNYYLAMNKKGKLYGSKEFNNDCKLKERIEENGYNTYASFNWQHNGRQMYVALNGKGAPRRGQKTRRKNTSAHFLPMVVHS
Chain of Epidermal growth factor receptor (Homo sapiens) (P00533 whole entry, looked up): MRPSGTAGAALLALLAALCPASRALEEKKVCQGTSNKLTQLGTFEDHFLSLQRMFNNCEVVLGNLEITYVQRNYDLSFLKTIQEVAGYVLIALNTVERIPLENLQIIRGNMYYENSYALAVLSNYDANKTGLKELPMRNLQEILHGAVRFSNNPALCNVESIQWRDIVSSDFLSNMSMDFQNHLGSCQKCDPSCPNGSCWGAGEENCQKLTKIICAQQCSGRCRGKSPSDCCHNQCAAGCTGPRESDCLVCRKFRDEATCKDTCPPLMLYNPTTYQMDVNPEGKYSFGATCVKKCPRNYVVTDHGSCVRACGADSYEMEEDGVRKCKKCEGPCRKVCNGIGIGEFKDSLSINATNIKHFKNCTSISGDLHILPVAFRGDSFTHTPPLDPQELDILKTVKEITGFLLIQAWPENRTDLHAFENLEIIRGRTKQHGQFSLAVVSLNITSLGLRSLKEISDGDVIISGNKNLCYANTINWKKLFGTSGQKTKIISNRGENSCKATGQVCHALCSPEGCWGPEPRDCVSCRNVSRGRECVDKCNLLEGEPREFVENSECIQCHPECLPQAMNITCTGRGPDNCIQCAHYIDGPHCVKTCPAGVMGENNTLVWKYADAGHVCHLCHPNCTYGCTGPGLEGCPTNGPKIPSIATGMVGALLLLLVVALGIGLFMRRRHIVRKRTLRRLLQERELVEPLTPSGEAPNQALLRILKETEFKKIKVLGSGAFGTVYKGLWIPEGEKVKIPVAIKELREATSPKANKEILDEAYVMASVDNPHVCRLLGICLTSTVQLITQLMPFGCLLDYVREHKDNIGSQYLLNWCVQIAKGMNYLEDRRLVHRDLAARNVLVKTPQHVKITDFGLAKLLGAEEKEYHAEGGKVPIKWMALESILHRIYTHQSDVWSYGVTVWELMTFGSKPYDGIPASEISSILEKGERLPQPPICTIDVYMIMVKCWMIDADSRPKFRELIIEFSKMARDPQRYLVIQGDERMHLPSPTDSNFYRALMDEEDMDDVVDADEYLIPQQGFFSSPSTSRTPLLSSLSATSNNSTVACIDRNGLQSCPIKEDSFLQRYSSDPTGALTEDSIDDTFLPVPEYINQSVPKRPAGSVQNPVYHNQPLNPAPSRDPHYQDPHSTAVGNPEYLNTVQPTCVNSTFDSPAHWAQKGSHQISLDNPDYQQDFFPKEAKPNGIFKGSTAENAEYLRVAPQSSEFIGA
Chain of Dickkopf-related protein 1 (Homo sapiens) (O94907 whole entry, looked up): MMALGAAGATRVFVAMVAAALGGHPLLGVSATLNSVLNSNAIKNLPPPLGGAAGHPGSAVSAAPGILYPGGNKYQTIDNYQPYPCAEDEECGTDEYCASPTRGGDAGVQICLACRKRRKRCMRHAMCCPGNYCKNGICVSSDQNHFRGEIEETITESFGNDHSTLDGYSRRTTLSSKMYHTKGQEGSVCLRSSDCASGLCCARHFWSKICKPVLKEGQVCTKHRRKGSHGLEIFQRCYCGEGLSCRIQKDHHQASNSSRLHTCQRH

Regarding `CCOC(=O)[C@@H]1CCCCN1C(=O)C(=O)OC`, the composite z-score in [1] is 0.828; in [5] it was 0.377; in assay [7], -0.0728; in [8] it was 0.415; in assay [9] it was 0.717; in assay [10], -0.133. The composite z-score in assay [11] is 0.157; in [12], -0.0335; in [13], -0.402; in assay [15], 0.549; in assay [16] it was 0.547; in assay [17], 0.243. In addition, the values for the composite z-score in [18], in [19] and in [20] were 0.751, 0.333 and -0.206, respectively. For the same molecule, the z-score is 0.0293 (inactive) in assay [2]; 0.656 (inactive) in assay [3]; -0.131 (inactive) in assay [4]; 0.66 (inactive) in assay [6]; 1.11 (inactive) in [14].
With `COC(=O)C1(CC(C)C)C=C2C(=C(c3ccccc3)C(=O)C2C)CN1` (stereo not given), the composite z-score in assay [1] is -0.291; in assay [5] it was 2.16; in assay [7] it was 1.1; in assay [8], -1.13; in [9] it was 0.141; in assay [10] it was 0.917. For the same molecule, the composite z-score is 0.055 in assay [11]; 1.49 in [12]; 1.36 in [13]; 0.896 in assay [15]; -0.713 in [16]; 0.233 in assay [17]. The results for the composite z-score in assay [18], in assay [19] and in [20] were 0.261, -1.19 and 1.53, respectively. Moreover, the z-score in [2] is -0.201 (inactive); in [3] it was 0.424 (inactive); in [4], 1.71 (inactive); in [6], -0.326 (inactive); in assay [14], 1.45 (inactive).
As for `CCCC#C[Si](O[C@H](CC)c1cn([C@H](C)c2ccccc2)nn1)(C(C)C)C(C)C`, the composite z-score was found to be 0.817 in [1]; 1.05 in assay [5]; 0.0539 in assay [7]; 0.316 in assay [8]; 0.579 in [9]; 0.359 in assay [10]. In addition, the composite z-score in assay [11] is 0.2; in assay [12], 0.313; in assay [13], -0.212; in assay [15], 0.568; in assay [16], 0.588; in [17], 0.564. Moreover, the composite z-score in assay [18] is 0.47; in assay [19], 0.285; in [20], -0.348. The z-score is -0.764 (inactive) in assay [2]; -10.2 (active) in assay [3]; -3.25 (inactive) in assay [4]; 2.37 (inactive) in [6]; -0.383 (inactive) in assay [14].
With `[N-]=[N+]=Nc1ccccc1[C@H]1OC(c2ccc(OCCCO)cc2)=N[C@@]1(Cc1ccccc1)C(=O)NCCN1CCOCC1`, the composite z-score in [1] is 1.57; in assay [5], 3.23; in assay [7] it was 0.363; in assay [8], 1.36; in assay [9] it was 1.05; in assay [10] it was 0.688. For the same molecule, the composite z-score amounted to 1.59 in assay [11]; 1.34 in [12]; 1.29 in assay [13]; 1.3 in [15]; 1.28 in assay [16]; 0.81 in [17]. Further, the figures for the composite z-score in [18], in [19] and in assay [20] were 1.37, 0.196 and 1.13, respectively. In addition, the z-score in [2] is 0.0597 (inactive); in [3], -1.75 (inactive); in [4] it was 1.72 (inactive); in assay [6] it was 1.06 (inactive); in [14], -1.01 (inactive).
Consider `[N-]=[N+]=Nc1ccccc1C[C@@]1(C(=O)N2CCOCC2)N=C(c2ccc(OCCCO)cc2)O[C@@H]1c1ccccc1`, for which the composite z-score was 1.54 in assay [1]; 3.38 in [5]; 0.0946 in assay [7]; 0.955 in assay [8]; 1.11 in assay [9]; 0.778 in [10]. For the same molecule, the composite z-score is 0.816 in assay [11]; 1.46 in assay [12]; 0.59 in [13]; 1.36 in assay [15]; 1.31 in [16]; 0.577 in assay [17]. Further, the composite z-score was 1.25 in assay [18], -0.0771 in assay [19] and -0.431 in [20]. Moreover, the z-score was -1.41 (inactive) in assay [2]; -2.77 (inactive) in assay [3]; 0.0666 (inactive) in assay [4]; 0.568 (inactive) in assay [6]; -0.818 (inactive) in assay [14].
